Drawing on PubChem BioAssay (NCATS), this text covers Potency for 33 compounds.

Molecules are shown by their SMILES. Results filed as inconclusive are left out. Entries that show only a call come without a potency. Active and inactive are the calls of the source. The call rests on the fitted dose curve; in most records, active means well fitted cell-killing curve with a large enough effect; inconclusive means small, poorly fitted or top-dose-only effect, or effect the other way; inactive means flat fitted curve, though single readings scatter.
Potency means the concentration at half of the fitted maximal effect.

The first assay concerns CAOV3. The assay can be described thus: Primary qHTS to identify gynecologic anti-cancer compounds using libraries of approved drugs and bioactive compounds (AID 1345084). Further: nearly all actives have a fitted effect of over 55% in size. As to conditions: Gynecologic cancer cell panel viability, ATPlite luminescence, 48 h; series mostly up to 57.5 µM. An outline of the steps:
(§1)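 Cell viability after 48 h drug treatment, ATPlite luminescence readout; five doses.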
Background: qHTS replaces the single test concentration by a dilution series.
`COc1nccc(-c2c(-c3ccc(F)cc3)ncn2C2CCC(O)CC2)n1` (stereo not drawn): the Potency entry is “inactive”.

With `O=C1C(c2c(O)[nH]c3ccccc23)=Nc2ccccc21`, the Potency entry is “inactive”.

Take `NS(=O)(=O)c1cc(Cl)c(Cl)c(S(N)(=O)=O)c1`: the Potency result was “inactive”.

Consider `CNC(=O)c1c(-c2ccc(F)cc2)oc2cc(N(CCO)S(C)(=O)=O)c(C3CC3)cc12`, for which the Potency entry is “inactive”.

In the case of `c1cc(OCCN2CCCCC2)cc(-c2n[nH]c3ccc(-c4ncn[nH]4)cc23)c1`, the Potency entry is “inactive”.

Regarding `c1ccc(CNc2nc(N3CCOc4ccccc43)nc3c2CCCC3)cc1`, the Potency result was “inactive”.

Consider `Cn1c(=O)c(-c2c(Cl)cccc2Cl)cc2cnc(Nc3cccc(C(=O)O)c3)nc21`, for which the Potency result was “inactive”.

`Cc1cc2c(cc1C1(c3ccc(C(=O)O)cn3)CC1)C(C)(C)CCC2(C)C`: the Potency result is “inactive”.

As for `COc1cc2ncnc(Nc3cc(Br)c(O)c(Br)c3)c2cc1OC`, the Potency result is “inactive”.

As to `C[C@H](c1ccc(F)cc1CCCC(=O)O)N(c1cc(F)ccc1F)S(=O)(=O)c1ccc(Cl)cc1`, the Potency entry is “inactive”.

Turning to `Cc1cnc(-c2cc(N3CCN(C(=O)CCS(C)(=O)=O)CC3)ncc2Cl)c(C)c1`, the Potency entry was “inactive”.

For a further assay, the system named is CASKI. Described as above. As to conditions: Gynecologic cancer cell panel viability, ATPlite luminescence, 48 h; series mostly up to 57.5 µM. An outline of the steps: as §1
(In ATP-based viability assays light output follows the ATP content of the culture.)
On to `COc1nccc(-c2c(-c3ccc(F)cc3)ncn2C2CCC(O)CC2)n1` (stereo not drawn), for which the Potency entry is “inactive”.

For `CNc1nc(Nc2ccc(C(=O)N3CCOCC3)cc2OC)ncc1Cl`, the Potency result was “inactive”.

For `O=C1C(c2c(O)[nH]c3ccccc23)=Nc2ccccc21`, the Potency entry is “inactive”.

Regarding `COc1cc(Nc2nc3ccccc3nc2NS(=O)(=O)c2ccc(NC(=O)c3ccc(C)c(OC)c3)cc2)cc(OC)c1`, the Potency entry was “inactive”.

`COc1ccc(-c2ccc3ncc4c(c3c2)n(-c2ccc(N3CCNCC3)c(C(F)(F)F)c2)c(=O)n4C)cn1`: the Potency was 794 nM (active).

Consider `NS(=O)(=O)c1cc(Cl)c(Cl)c(S(N)(=O)=O)c1`, for which the Potency entry is “inactive”.

`CN1C(=O)C(Cc2c[nH]c3ccccc23)NC1=S` (stereo not drawn): the Potency result was “inactive”.

In the case of `CN1c2ccccc2C(=O)N2CCc3c([nH]c4ccccc34)C21` (stereo not drawn), the Potency was 7080 nM (active).

Consider `CNC(=O)c1c(-c2ccc(F)cc2)oc2cc(N(CCO)S(C)(=O)=O)c(C3CC3)cc12`, for which the Potency result was “inactive”.

Turning to `CC1CCN(c2cc(N3CCN(C)CC3)ccc2NC(=O)c2cc(C#N)c[nH]2)CC1`, the Potency result is “inactive”.

For `COc1ccnc(CS(=O)c2nc3ccc(OC(F)F)cc3[nH]2)c1OC` (stereo not drawn), the Potency result was “inactive”.

For `c1cc(OCCN2CCCCC2)cc(-c2n[nH]c3ccc(-c4ncn[nH]4)cc23)c1`, the Potency entry was “inactive”.

With `O=C(CO)N1CCC(c2[nH]nc(-c3ccc(Cl)cc3)c2-c2ccncn2)CC1`, the Potency result is “inactive”.

In the case of `Cc1ccccc1-n1c(Cn2nc(-c3cccc(O)c3)c3c(N)ncnc32)nc2cccc(C)c2c1=O`, the Potency result is “inactive”.

As for `CC(C)(OCc1nn(Cc2ccccc2)c2ccccc12)C(=O)O`, the Potency entry is “inactive”.

On to `Nc1ccc(-c2ccc3ncc4ccc(=O)n(-c5cccc(C(F)(F)F)c5)c4c3c2)cn1`, for which the Potency is 1000 nM (active).

Turning to `Cc1ccccc1C(C(=O)NC1CCCCC1)N(C(=O)CNc1ccc(C#N)cc1)c1cccc(F)c1` (stereo not drawn), the Potency result is “inactive”.

Consider `COc1nc(C)cnc1NS(=O)(=O)c1cccnc1-c1ccc(-c2nnco2)cc1`, for which the Potency entry was “inactive”.

On to `O=C(c1ccc(C(=O)N2CCC(N3CCCC3)CC2)c(Nc2ccccc2)c1)N1CCC(N2CCCC2)CC1`, for which the Potency entry was “inactive”.

In the case of `CC1=C(C(=O)Nc2cc3cn[nH]c3cc2F)C(c2ccc(C(F)(F)F)cc2)CC(=O)N1` (stereo not drawn), the Potency result is “inactive”.

With `c1ccc(CNc2nc(N3CCOc4ccccc43)nc3c2CCCC3)cc1`, the Potency result was “inactive”.

For the compound `Cn1c(=O)c(-c2c(Cl)cccc2Cl)cc2cnc(Nc3cccc(C(=O)O)c3)nc21`, the Potency result was “inactive”.

For the compound `CCN1C[C@H](C)n2c(c(O)c3c(=O)n(Cc4ccc(F)c(Cl)c4)nc(C(=O)NC)c32)C1=O`, the Potency entry was “inactive”.

On to `COc1ccc(CCC(=O)Nc2nc3ccc(Cl)cc3s2)cc1OC`, for which the Potency entry is “inactive”.

Turning to `COc1cc2ncnc(Nc3cc(Br)c(O)c(Br)c3)c2cc1OC`, the Potency result was “inactive”.

As for `O=C(O)CCNc1cc(N2CCc3ccccc3CC2)nc(-c2ccccn2)n1`, the Potency result is “inactive”.

In the case of `CN1CCC(COc2cnc(-c3cccc(Cn4nc(-c5cccc(C#N)c5)ccc4=O)c3)nc2)CC1`, the Potency result was “inactive”.

As for `C[C@@]1(c2cc(-c3cncnc3)c(F)cc2F)CCSC(N)=N1`, the Potency result is “inactive”.

`C[C@H](c1ccc(F)cc1CCCC(=O)O)N(c1cc(F)ccc1F)S(=O)(=O)c1ccc(Cl)cc1`: the Potency entry is “inactive”.

Take `COC(=O)N1CCN(Cc2cccc(NC(=O)Nc3ccc(C)nc3)c2F)CC1`: the Potency entry is “inactive”.

In the case of `Cc1cnc(-c2cc(N3CCN(C(=O)CCS(C)(=O)=O)CC3)ncc2Cl)c(C)c1`, the Potency entry was “inactive”.

Turning to `NC(=O)c1ccc(N(C(N)=O)c2c(F)cccc2F)nc1-c1ccc(F)cc1F`, the Potency entry is “inactive”.
